From PubChem BioAssay (NCI) come the findings set out here.

About 83,000 compounds went through this panel and 20% of them were active in at least one assay; those are over-represented in the sample as a whole.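 How to read the values: 0–100, growth inhibition (40 = 60% inhibited); 0, no net growth; -100 to 0, cell death (-40 = 40% of starting cells died; -100 = all dead).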 Calls of active or inactive are those of the source. Rule for the calls: active = growth percent below 10; inactive = the rest.

For this experiment, the system named is HL-60(TB) leukemia. The experiment can be described thus: NCI-60 one-dose screen, 48 h (100 = growth as untreated, 0 = no growth, -100 = all killed). The following applies: 10 µM unless noted.
`O=C1NC(=O)C(c2coc3cc(Br)ccc23)=C1c1c[nH]c2ccccc12`: the growth is 13.1% (inactive).

With `COc1ccc(OC)c(C2OC(c3ccc4ccccc4c3O)=NN2C(C)=O)c1` (configuration not stated), the growth is 19% (inactive).

Take `CC(=O)Oc1c(Cl)cccc1-c1ccccc1`: the growth was 99.6% (inactive).

For the compound `Cn1cc(-c2nnc(-c3cn(C)c4ncccc34)s2)c2ccccc21`, the growth is 27.8% (inactive).

In the case of `CC(C)CC(=O)C(CCc1ccccn1)C(C)C` (configuration not stated), the growth was 108% (inactive).

`CCCCCCCCCCCCCCCCC(=O)O`: the growth was 101% (inactive).

Turning to `N/C(=N\C(N)=N\c1nc2ccccc2s1)c1ccnc(Cl)c1`, the growth was 1.2% (active).

Turning to `CCc1ccccc1-n1c(N)c(C#N)c(-c2ccc(Cl)cc2)c(C#N)c1=O`, the growth was 117% (inactive).

Consider `CSc1nc(=O)n(Cc2ccc(F)cc2)c(=O)n1Cc1ccc(C)cc1`, for which the growth was 90% (inactive).

Turning to `NC(C(=O)O)C(O)c1ccc(OCc2ccccc2)c(OCc2ccccc2)c1` (configuration not stated), the growth is 105% (inactive).

With `O=Cc1c[nH]c2ccc(-c3csc4ccccc34)cc12`, the growth is 3.68% (active).

Consider `CCOC(=O)COc1ccc2c(c1)O/C(=C\c1ccc(O)cc1)C2=O`, for which the growth is 112% (inactive).

For the compound `CCCCCCCCCCn1cc[n+](C)c1`, the growth is 51.9% (inactive).

For `CCCCC(C#N)C(N)=O` (configuration not stated), the growth was 93.8% (inactive).

Consider `FC(F)(F)Oc1cccc(-c2cc(NCCCCCCNc3cc(-c4cccc(OC(F)(F)F)c4)nc4ccc(N5CCCC5)cc34)c3cc(N4CCCC4)ccc3n2)c1`, for which the growth is 21.7% (inactive).

As to `Cc1ccc(NC(=O)/C=C/c2ccccc2)c(C(N)=O)c1`, the growth was -25.5% (active).

As for `Cc1ccc2c(C)c3c(ccc4ccccc43)c[n+]2c1`, the growth is 94.4% (inactive).
